In the library only some 4.1% were active in any assay of this set; here they are far more common.
PolyA inh = inhibitors of polyadenylation in S. cerevisiae; S. cerevisiae SKY197-pL101 polyadenylation reporter, beta-gal luminescence; efflux-impaired pdr1/pdr3 knockout yeast; score 100 = 6 SD above DMSO; activity score, % at 12 µM; 300,000 compounds, 0.02% hits;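 active = lowest replicate activity score at least 50, where 100 means six control SD above control mean; inconclusive = lowest score under 50 but half or more replicates reach 50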;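 note: yeast exposed to compound for 9 h at 30 °C; higher score means more reporter readthrough which indicates perturbed polyadenylation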
IDE cell activ = IDE (human) activation, cell-based. 340,000 compounds, 0.073% hits. HEK cells, FAbeta-B cleavage, fluorescence polarization; 0% vehicle, 100% cell-free pure enzyme wells. activation, % at 5.96 µM. AID 493087;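 active = activation above the mean of all tested compounds plus 3 SD, set per screening campaign, cut at about 17% in these data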
IDE inh = inhibitors of human insulin-degrading enzyme in cells. HEK cells, FAbetaB cleavage, fluorescence polarization. AID 434962. inhibition, % at 5.59 µM. 320,000 compounds, 0.41% hits;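 active = percent inhibition above the average of all tested compounds plus 3 SD, set per screening campaign, cut at about 16% in these data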;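 note: IDE supplied by intact live HEK cells; FP after avidin binding of uncleaved biotin substrate so inhibition keeps polarization high; 0% = DMSO wells and 100% = 60 µM reference IDE inhibitor Ii1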
ALR H2O2 inh = blocks human ALR sulfhydryl oxidase activity | AID 485317 | 290,000 compounds, 3.8% hits | inhibition, % (test concentration not listed) | purified ALR, DTT oxidation, H2O2 HRP-luminol luminescence;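 active = mean replicate inhibition above about 79%, with every replicate also reaching it, limit read from the data; inconclusive = only one of the two criteria met; inactive = mean below limit and not every replicate reaching it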
PfM18AAP inh = PfM18AAP enzyme inhibition; recombinant PfM18AAP, H-Glu-NHMec fluorogenic cleavage; inhibition, % at 7.35 µM; 290,000 compounds, 1.2% hits; AID 1822;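 active = inhibition above the campaign mean inhibition over all tested compounds plus 3 SD, cut at about 28% in these data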;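 note: 0% = plate median of test compound wells and 100% = 2 mM ZnCl2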
CaV13 ICDI inh = Disruptors of the CACNA1D IQ motif to Ca2+-dependent inactivation inhibitor domain association, primary screening, Förster resonance energy transfer in intact living … | AID 743397 | HEK cells, CFP/YFP FRET ICDI-IQ, plate reader, 10 min; percent FRET-ratio fall versus neutral wells | inhibition, % at 12.3 µM | 340,000 compounds, 0.098% hits;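 active = mean replicate inhibition of at least 30% and at least 1% of replicates passing that level; inconclusive = only one of the two criteria is met; inactive = neither criterion is met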;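 note: 0% = median of the neutral control wells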
* hit, by the source's call; ? = inconclusive; / = no result shown.

SMILES	PolyA inh	IDE cell activ	IDE inh	ALR H2O2 inh	PfM18AAP inh	CaV13 ICDI inh
c1ccc(CCn2nnnc2CN2CCCc3ccccc32)cc1	-15	4	1	89*	-9	/
CCN(CC)CCN(C(=O)c1ccc(C(=O)c2ccccc2)cc1)c1nc2cc3c(cc2s1)OCO3	-6	-1	4	15	3	-5
O=C(Nc1ccc(O)cc1)/C(=C/c1ccco1)NC(=O)c1ccccc1	-8	1	-2	99*	-1	-2
OC(Cc1ccncc1)c1ccccc1Cl (centres undefined)	/	0	/	/	/	-9
COc1ccccc1N1C(=O)CC(Sc2n[nH]c(-c3cccc(C)c3)n2)C1=O (centres undefined)	-6	-25	-9	99*	-60	-6
CCCC(=O)C1=C(c2ccccc2)C(C#N)(C#N)C(C#N)=C1N	-9	2	3	99*	8	-7
O=[N+]([O-])c1ccc2c(c1)C=C1CCCCC1(N1CCCC1)O2 (centres undefined)	-3	3	4	92*	-2	-15
COc1ccc(OC)c(S(=O)(=O)N2CCC(C(=O)NC3CCCC3)CC2)c1	10	-1	1	2	0	-3
CCOC(=O)C1CCCCN1C(=O)/C(=C/c1ccc(OC)cc1)c1ccc(OC)c(OC)c1 (centres undefined)	/	3	7	-11	/	-10
CCCCN(C(=O)C1CC(=O)N(Cc2ccc(C)cc2)C1)c1c(N)n(CC(C)C)c(=O)[nH]c1=O (centres undefined)	-10	3	2	-3	20	-6
COC(=O)C1=C(C)NC(=O)NC1c1ccc2c(c1)OCO2 (centres undefined)	0	7	-2	5	1	-5
Cc1ccc(C(=O)N2CCC(n3nccc3NC(=O)C3CCOC3)CC2)cc1 (centres undefined)	0	10	-1	-4	-7	-3
Cc1cccc(-c2nc(CS(=O)CC(=O)NCCCSC3CCCCC3)c(C)o2)c1 (centres undefined)	11	8	-4	64	0	-5
C=CCOc1ccc(CNn2cn[nH]c2=S)cc1OC	16	5	7	-22	14	-6
Fc1ccc(N/N=C(/c2ccccc2)c2ccccn2)cc1	-11	2	-5	99*	3	-4
Cc1oc(-c2ccc(Cl)cc2)nc1CS(=O)CC(=O)NCc1ccccc1 (centres undefined)	1	2	1	99*	6	-3
N/C(=N\OC(=O)CCCOc1ccccc1)c1ccccc1	0	1	0	-2	-3	18
Cn1cc(CNCc2cn(C)nc2-c2ccc(C3CCCCC3)cc2)cn1	-10	10	1	/	6	-6
CCN(CC)/C(Sc1ccccc1)=C(/C(Cl)=C(Cl)Cl)[N+](=O)[O-]	-2	-2	1	46	-8	9
CNc1nnc(CSc2nc3ccccc3s2)s1	6	-2	2	99*	7	-5
CCc1ccc(-c2nc(CN3CCC(C(=O)NCc4ccc(F)cc4)CC3)c(C)o2)cc1	-6	0	0	-6	-18	-8
CCc1ccc(-c2nc(CS(=O)CC(=O)NCc3ccccc3)c(C)o2)cc1 (centres undefined)	0	4	4	99*	-1	-8
C=CCc1cccc(C=Nc2cc(Br)ccc2O)c1O	-84	2	-3	11	10	-7
Cc1ccc(Nc2nc(-c3cccnc3)nc3ccccc23)cc1	-30	-8	-1	/	4	0
COC(=O)c1c(NC(C)=O)sc2c1CCCCC2	-15	1	4	/	18	-6
SMILES	PolyA inh	IDE cell activ	IDE inh	ALR H2O2 inh	PfM18AAP inh	CaV13 ICDI inh
COC(=O)C(NNc1ccccc1C)(NC(=O)c1ccc(F)cc1)C(F)(F)F (centres undefined)	-16	2	-2	98*	-4	/
CCC(=O)Nc1ccc(Nc2ccccc2)cc1	3	2	-1	/	6	-4
Cc1csc(=Nc2ccccc2)n1C	0	3	1	99*	-4	0
O=C(CCc1ccccc1)NCCc1ccc(F)cc1	-6	-2	2	-44	3	-7
C=CC[n+]1c(C)csc1Nc1ccc(C)cc1	10	-1	5	99*	13	7
COc1cc(C(c2c(C(=O)O)[nH]c3ccccc23)c2c(C(=O)O)[nH]c3ccccc23)ccc1OCc1ccccc1	10	9	-3	-6	2	103*
O=c1c2sc3ccccc3c2[nH]c(=S)n1CCN1CCOCC1	3	7	1	96*	1	-4
Cc1cc(N2C(=O)C(O)=C(C(=O)c3ccc(C)o3)C2c2ccc([N+](=O)[O-])cc2)no1 (centres undefined)	11	4	-1	97*	10	-14
COc1cc(C2OCC3C(c4ccc(OC5OC(CO)C(O)C(O)C5O)c(OC)c4)OCC23)ccc1O (centres undefined)	-3	4	-2	95*	41*	/
CCN(CC)c1ccc(NC(=O)CCNC(=O)c2ccco2)cc1	9	5	3	99*	5	2
N#Cc1ccc(C(=O)OCC(=O)Nc2ccc(N3CCOCC3)cc2)cc1	-2	8	4	-33	-1	3
CCOC(=O)Cc1csc(NC(=O)CSc2nc(-c3ccccc3)c(C#N)c(=O)[nH]2)n1	0	0	5	98*	-9	-5
Cn1cc(CNC(=O)C23CC4CC(CC(C4)C2)C3)cn1	8	4	1	-4	2	-4
CC(=O)OCC1(C)CN(c2ccccc2)N(C(C)=O)C1=O (centres undefined)	12	1	7	57	5	-4
CNc1ncn(-c2c(C)cccc2C)c(=O)n1	/	/	/	/	/	-12
CCOC(=O)c1c(N)sc2c1CCN(CCc1ccccc1)C2	13	2	4	-17	29*	0
CCCCCCc1c(O)nc(SCCN2CCOCC2)[nH]c1=O	10	1	5	37	-2	-7
Cc1cccc(C)c1NC(=O)NCCCN1CCN(c2ccccc2)CC1	-18	-1	5	82*	-7	-14
C/C(=N\Nc1nc(C(C)(C)C)cs1)c1ccc(O)cc1	33	-1	-6	/	1	-5
COC(=O)c1cccc(NC(=O)CSc2nc(=O)cc(N)n2-c2ccccc2)c1	6	4	0	98*	5	-6

Screening results: PubChem, several laboratories
